# Experimental data published in the supplement of paper PMC10849652.
# About 8,800 targets were measured; listed, in parts, are those with a hit and a random draw of the rest. About 0.5% of all pairs of compound and target were hits. Unmarked numbers belong to inactive results.
# How the values were obtained:
# Experiment in all cases: log2 fold change, soluble protein after heating vs DMSO (PISA); higher = thermal stabilisation; K562 lysate, 10 uM; active = over 0.2 and 3.5 SD of the protein, either way, in both replicates (recomputed)
# [1] = compound: NCC(=O)Nc1ccc(-n2nc(C(F)(F)F)cc2-c2ccc3c(ccc4ccccc43)c2)cc1
# Method in brief: (§1)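 Dounce homogenisation of K562 pellets in PBS pH 7.4 with 1 mM MgCl2 produced a crude extract, used at 1 mg/mL protein. Exposure to 10 μM compound lasted 30 min, and aliquots were then heated for 3 min across 48°C-58°C, pooled and brought to 0.5% NP-40 at 4°C. The supernatant after 21,000xg for 90 min was quantified by TMTpro 16plex LC-MS/MS with channel sums equalised. Duplicate values are given as log-two fold change in thermal stability relative to solvent controls.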
# vorinostat = compound: O=C(CCCCCCC(=O)Nc1ccccc1)NO [vorinostat]
# Method in brief: as §1
# silmitasertib = compound: O=C(O)c1ccc2c(c1)nc(Nc1cccc(Cl)c1)c1ccncc12 [silmitasertib]
# Method in brief: as §1
# [2] = compound: O=C1NC(=O)C(c2cnc3ccccn23)=C1c1cn2c3c(cc(F)cc13)CN(C(=O)N1CCCCC1)CC2
# Method in brief: as §1
# entospletinib = compound: c1cn2cc(-c3ccc4cn[nH]c4c3)nc(Nc3ccc(N4CCOCC4)cc3)c2n1 [entospletinib]
# Method in brief: as §1
# Chain of UniProt Q9H410 (Q9H410 whole entry, looked up): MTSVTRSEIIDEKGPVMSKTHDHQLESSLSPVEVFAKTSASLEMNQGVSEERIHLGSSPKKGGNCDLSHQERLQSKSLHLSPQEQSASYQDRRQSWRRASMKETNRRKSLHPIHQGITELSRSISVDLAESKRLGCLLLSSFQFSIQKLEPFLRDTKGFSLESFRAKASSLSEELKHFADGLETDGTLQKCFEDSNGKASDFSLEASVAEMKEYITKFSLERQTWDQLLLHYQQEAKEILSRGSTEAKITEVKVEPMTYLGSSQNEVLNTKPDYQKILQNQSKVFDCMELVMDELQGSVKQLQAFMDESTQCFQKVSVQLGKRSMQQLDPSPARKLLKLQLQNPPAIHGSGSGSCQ
# Chain of UniProt Q8TAG9 (Q8TAG9 whole entry, looked up): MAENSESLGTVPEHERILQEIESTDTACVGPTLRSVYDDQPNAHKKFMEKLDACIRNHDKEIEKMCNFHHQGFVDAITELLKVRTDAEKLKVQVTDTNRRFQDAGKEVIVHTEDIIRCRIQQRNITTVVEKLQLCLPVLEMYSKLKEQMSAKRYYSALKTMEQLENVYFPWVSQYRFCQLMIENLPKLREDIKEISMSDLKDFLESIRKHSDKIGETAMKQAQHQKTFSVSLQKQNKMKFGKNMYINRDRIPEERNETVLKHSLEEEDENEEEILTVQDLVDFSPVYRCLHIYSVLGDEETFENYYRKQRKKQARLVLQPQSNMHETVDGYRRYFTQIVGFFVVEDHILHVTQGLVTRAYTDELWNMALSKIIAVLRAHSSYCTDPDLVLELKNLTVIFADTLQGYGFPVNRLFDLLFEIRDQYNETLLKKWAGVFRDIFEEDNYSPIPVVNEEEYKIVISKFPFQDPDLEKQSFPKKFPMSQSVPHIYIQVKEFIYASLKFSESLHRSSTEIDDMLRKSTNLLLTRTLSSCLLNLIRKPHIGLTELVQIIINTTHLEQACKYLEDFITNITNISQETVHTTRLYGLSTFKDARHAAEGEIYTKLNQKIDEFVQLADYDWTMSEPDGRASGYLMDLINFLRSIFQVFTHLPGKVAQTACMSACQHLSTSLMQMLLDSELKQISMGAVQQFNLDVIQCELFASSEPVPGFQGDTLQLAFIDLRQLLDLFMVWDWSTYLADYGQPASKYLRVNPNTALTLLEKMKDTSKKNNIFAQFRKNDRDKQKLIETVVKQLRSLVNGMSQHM
# Chain of UniProt Q5SZK8 (Q5SZK8 whole entry, looked up): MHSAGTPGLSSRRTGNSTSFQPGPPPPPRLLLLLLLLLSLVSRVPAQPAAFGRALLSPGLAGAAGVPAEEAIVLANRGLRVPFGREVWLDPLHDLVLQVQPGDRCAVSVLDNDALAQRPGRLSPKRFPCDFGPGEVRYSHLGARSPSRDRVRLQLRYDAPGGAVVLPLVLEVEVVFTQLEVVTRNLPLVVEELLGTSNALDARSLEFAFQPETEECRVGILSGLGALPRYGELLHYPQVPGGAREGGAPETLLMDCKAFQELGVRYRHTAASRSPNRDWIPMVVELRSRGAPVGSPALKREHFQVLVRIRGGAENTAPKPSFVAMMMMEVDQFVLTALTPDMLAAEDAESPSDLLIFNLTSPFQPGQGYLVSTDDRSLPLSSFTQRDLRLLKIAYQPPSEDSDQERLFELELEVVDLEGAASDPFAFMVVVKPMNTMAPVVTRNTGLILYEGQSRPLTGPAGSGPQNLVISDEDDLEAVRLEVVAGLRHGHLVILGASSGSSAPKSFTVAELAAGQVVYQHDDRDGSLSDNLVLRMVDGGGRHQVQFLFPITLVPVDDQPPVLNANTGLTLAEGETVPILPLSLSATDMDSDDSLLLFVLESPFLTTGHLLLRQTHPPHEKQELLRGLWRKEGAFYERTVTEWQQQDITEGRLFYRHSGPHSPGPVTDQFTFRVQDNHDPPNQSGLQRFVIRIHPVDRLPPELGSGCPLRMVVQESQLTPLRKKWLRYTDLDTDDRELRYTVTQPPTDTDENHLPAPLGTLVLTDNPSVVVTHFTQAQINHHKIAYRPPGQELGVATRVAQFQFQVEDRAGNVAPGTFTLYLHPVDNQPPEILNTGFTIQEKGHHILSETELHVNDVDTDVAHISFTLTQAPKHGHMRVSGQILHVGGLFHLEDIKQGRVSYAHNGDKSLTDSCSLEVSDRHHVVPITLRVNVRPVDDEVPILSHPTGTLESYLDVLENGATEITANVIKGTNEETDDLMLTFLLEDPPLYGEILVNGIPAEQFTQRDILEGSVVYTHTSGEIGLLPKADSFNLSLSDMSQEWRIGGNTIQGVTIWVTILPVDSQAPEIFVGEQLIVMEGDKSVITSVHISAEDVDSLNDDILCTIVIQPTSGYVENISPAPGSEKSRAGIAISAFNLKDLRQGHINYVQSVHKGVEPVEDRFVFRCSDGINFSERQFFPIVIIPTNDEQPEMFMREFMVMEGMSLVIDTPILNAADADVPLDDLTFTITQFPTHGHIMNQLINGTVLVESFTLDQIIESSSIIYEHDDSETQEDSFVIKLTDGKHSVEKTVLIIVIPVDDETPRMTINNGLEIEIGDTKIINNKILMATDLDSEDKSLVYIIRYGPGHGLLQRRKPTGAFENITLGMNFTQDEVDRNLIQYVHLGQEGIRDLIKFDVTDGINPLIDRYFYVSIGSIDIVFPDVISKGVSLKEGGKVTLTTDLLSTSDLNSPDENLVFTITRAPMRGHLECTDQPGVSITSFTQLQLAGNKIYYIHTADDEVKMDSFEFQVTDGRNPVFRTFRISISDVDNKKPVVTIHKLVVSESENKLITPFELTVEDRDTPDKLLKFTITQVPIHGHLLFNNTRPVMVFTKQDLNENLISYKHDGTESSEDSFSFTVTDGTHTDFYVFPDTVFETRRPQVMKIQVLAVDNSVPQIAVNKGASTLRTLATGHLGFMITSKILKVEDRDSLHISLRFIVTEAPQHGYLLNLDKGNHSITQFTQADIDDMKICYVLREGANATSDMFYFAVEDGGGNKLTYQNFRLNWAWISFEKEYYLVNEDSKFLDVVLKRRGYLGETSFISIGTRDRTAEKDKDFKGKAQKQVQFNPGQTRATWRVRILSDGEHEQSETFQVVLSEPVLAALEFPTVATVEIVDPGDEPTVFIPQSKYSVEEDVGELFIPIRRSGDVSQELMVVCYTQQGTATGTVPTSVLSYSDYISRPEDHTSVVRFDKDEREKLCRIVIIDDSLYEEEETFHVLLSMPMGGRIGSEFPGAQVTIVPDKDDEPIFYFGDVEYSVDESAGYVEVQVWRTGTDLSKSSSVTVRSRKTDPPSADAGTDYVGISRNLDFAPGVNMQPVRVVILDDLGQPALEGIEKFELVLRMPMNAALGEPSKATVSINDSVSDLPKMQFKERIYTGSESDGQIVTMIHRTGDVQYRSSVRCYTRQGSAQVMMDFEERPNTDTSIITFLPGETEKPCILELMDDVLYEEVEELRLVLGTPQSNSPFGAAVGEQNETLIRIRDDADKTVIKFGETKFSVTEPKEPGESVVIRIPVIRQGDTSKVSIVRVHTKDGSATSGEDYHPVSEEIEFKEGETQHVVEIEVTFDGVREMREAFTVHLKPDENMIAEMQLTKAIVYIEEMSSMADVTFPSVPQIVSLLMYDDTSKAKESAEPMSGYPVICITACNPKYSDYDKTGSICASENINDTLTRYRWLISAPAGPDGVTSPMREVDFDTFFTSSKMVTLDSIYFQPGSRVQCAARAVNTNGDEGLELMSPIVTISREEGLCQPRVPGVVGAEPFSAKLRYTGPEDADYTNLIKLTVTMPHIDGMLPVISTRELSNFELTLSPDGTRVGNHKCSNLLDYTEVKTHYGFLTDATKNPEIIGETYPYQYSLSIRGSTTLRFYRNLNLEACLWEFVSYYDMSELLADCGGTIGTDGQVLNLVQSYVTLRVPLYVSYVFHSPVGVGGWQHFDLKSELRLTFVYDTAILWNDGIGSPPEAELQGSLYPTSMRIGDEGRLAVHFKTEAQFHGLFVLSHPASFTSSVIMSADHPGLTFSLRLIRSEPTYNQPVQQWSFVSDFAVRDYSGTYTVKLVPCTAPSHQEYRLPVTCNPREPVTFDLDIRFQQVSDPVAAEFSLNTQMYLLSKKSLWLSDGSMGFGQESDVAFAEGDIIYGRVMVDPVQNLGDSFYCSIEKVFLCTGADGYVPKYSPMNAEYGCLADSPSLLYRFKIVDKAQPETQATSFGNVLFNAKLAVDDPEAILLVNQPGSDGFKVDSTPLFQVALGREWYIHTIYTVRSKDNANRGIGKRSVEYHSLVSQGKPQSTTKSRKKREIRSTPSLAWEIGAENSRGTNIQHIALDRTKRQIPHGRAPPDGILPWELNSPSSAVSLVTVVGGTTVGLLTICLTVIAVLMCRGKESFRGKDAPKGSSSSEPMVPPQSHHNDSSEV
# Chain of UniProt Q9NSD9 (Q9NSD9 whole entry, looked up): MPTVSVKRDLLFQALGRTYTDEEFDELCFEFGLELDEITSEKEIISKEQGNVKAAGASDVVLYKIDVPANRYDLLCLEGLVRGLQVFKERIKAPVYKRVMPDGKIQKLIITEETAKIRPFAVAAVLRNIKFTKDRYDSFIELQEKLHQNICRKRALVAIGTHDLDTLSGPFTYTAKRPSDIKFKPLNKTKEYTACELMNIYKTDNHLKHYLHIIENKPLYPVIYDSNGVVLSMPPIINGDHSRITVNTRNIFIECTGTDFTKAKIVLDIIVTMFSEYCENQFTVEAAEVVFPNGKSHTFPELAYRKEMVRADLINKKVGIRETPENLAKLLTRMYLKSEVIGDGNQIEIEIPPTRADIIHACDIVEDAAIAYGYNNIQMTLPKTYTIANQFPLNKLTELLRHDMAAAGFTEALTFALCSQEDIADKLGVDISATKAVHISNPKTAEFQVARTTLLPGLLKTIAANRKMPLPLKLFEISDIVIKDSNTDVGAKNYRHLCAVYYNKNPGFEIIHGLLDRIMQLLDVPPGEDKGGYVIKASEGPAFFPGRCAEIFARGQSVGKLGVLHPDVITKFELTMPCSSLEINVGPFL
# Chain of UniProt Q6P4F2 (Q6P4F2 whole entry, looked up): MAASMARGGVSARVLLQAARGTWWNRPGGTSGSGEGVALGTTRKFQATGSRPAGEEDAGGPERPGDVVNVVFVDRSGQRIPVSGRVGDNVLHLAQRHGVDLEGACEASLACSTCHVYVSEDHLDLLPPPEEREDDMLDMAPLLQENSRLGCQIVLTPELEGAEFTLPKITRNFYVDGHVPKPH
Target,log2 fold change [1],log2 fold change (vorinostat),log2 fold change (silmitasertib),log2 fold change [2],log2 fold change (entospletinib)
GABPB1 (UniProt Q06547),0,-0.299 (active),0.008,-0.052,-0.004
FIGNL1 (UniProt Q6PIW4),-0.016,-0.484 (active),0.045,0,0.05
EIF2D (UniProt P41214),0.03,-0.385 (active),0.032,0.04,0.02
EIF2B5 (UniProt Q13144),0.013,-0.227 (active),-0.009,-0.029,0.013
EIF2B3 (UniProt Q9NR50),-0.006,-0.244 (active),0.01,0.009,-0.004
FAU (UniProt E9PR30),0.006,0.212 (active),0.047,-0.006,0.016
EPHX2 (UniProt P34913),0.002,0.243 (active),0.002,-0.021,-0.058
FREM2 (UniProt Q5SZK8),0.094,0.048,0.085,-0.11,-0.003
GCLM (UniProt P48507),0.007,-0.277 (active),-0.013,0.032,0.021
EEFSEC (UniProt P57772),-0.022,-0.325 (active),0.052,-0.012,-0.009
FNBP1L (UniProt Q5T0N5),0.001,-0.373 (active),0.102,-0.041,0.017
EIF3I (UniProt Q13347),0.022,-0.316 (active),0.061,-0.005,0.005
EXOC6 (UniProt Q8TAG9),-0.074,-0.301 (active),0.057,-0.006,0.021
EIF1 (UniProt P41567),-0.032,0.12,-0.024,0.036,0.028
GDPD1 (UniProt Q8N9F7),-0.137,0.056,0.033,0.177,-0.092
FXR1 (UniProt P51114),-0.006,-0.257 (active),0.045,-0.041,0.023
EEF1AKMT4 (UniProt P0DPD7),0.053,-0.312 (active),0.029,0.035,0.012
FDX2 (UniProt Q6P4F2),-0.03,0.195,-0.069,-0.066,0.042
FBLL1 (UniProt A6NHQ2),0.006,0.094,0.034,-0.017,-0.014
FAM83D (UniProt Q9H4H8),0,-0.243 (active),0.031,-0.004,0.021
EPB41 (UniProt P11171),-0.046,0.035,0.007,-0.034,0

Target,log2 fold change [1],log2 fold change (vorinostat),log2 fold change (silmitasertib),log2 fold change [2],log2 fold change (entospletinib)
DSN1 (UniProt Q9H410),-0.028,-0.358 (active),-0.007,0.008,-0.017
EXOC3 (UniProt O60645),0.018,-0.221 (active),0.03,0.002,-0.026
FHOD1 (UniProt Q9Y613),-0.018,-0.47 (active),0.008,-0.02,-0.002
EXOC4 (UniProt Q96A65),0.009,-0.389 (active),0.041,-0.022,-0.006
FASTKD2 (UniProt Q9NYY8),0.008,-0.524 (active),0.044,0.025,0.013
EGLN1 (UniProt Q9GZT9),0.008,-0.395 (active),0.025,-0.024,-0.009
EEF1A1P5 (UniProt Q5VTE0),0.04,-0.311 (active),-0.017,0.005,0.033
EPN2 (UniProt O95208),-0.005,0.156,0.02,-0.001,0.012
FAM111A (UniProt Q96PZ2),0.036,-0.364,0.1,0.048,0.044
ELF2 (UniProt Q15723),0.03,-0.25,0,-0.011,-0.03
ESYT2 (UniProt H7BXI1),-0.041,0.243 (active),-0.002,-0.002,0.019
ETHE1 (UniProt O95571),-0.01,-0.113,0.009,0,-0.02
FARSB (UniProt Q9NSD9),-0.01,0.015,0.013,-0.013,0.011
FAM120B (UniProt Q96EK7),-0.002,-0.299 (active),0.041,-0.022,-0.001
EFCAB14 (UniProt O75071),0.039,0.327 (active),-0.054,0.029,0.013
FCHO1 (UniProt O14526),0.041,-0.286 (active),0.03,-0.006,0.024
GCDH (UniProt Q92947),0.004,0.34 (active),0.161,0.187,0.046
FXR2 (UniProt P51116),0.033,-0.25 (active),-0.039,-0.022,-0.064
FKBP1A (UniProt P62942),-0.154,0.036,-0.006,0.068,0.049
GAPVD1 isoform 6 (UniProt Q14C86),-0.033,-0.292 (active),0.04,-0.001,-0.002
